Source: PubChem BioAssay AID493174 (National Center for Advancing Translational Sciences (NCATS), 2011)
Results filed as inconclusive are left out. Calls of active or inactive are those of the source. The call rests on the fitted dose curve; in most records, active means well fitted inhibition curve with a large enough effect; inconclusive means small, poorly fitted or top-dose-only effect; inactive means flat fitted curve, though single readings scatter.

assay: Confirmatory Assay for General miRNAs Modulators and/or Inhibitors/Activators of miR-21: second round cherrypicks; conditions: HeLa miR-21 FLuc reporter, luciferase luminescence, 48 h; series mostly up to 38.3 µM
Excerpt: MLPCN Grant: 1 R21 NS059478-01 Assay Provider: Qihong Huang, The Wistar Institute NCGC Assay Overview: MicroRNAs (miRNAs) are endogenously encoded small (~20-25 nucleotides), nonprotein-coding RNAs that are involved in post-transcriptional repression of target messenger RNAs (mRNAs) (Le and Hannon, 2004). Estimated to be involved in the regulation of 30% of all protein-coding mRNAs (Filipowicz et al., 2008), miRNAs play a significant role in many biological processes including cellular differentiation and tissue development (Ghildiyal and Zamore, 2009).
NCGC Assay Protocol Summary: Reagents: HeLa cells stably expressing firefly luciferase (FLuc) under the control of a CMV promoter (upstream) and a miR-21 binding sequence directly downstream of the gene. These cells endogenously express miR-21. Control compounds used were compound C3 (provided by collaborator), N6-phenyladenosine (MP Biomedicals, 0215379625), and DMSO. Assay Summary: 6uL of HeLa miR-21-FLuc cells in assay buffer (DMEM, Invitrogen #21063-029; 10% FBS, HyClone #SH30071.03) were dispensed at 2000cells/well (3.3 x 10^5 cells/mL) into Greiner solid-white TC-treated 1536-well plates using a Multidrop Combi (Thermo Fisher Scientific). Plates were incubated for one hour at 37 degree Celsius, 95% humidity, 5% CO2. These assay plates were then treated with 23nL of compound or DMSO using a Kalypsys pin tool, which allows for delivery of a 24-point titration of each compound to the assay plate, with a final compound concentration ranging from approximately 40uM to 5pM. Assay plates were then incubated for 48 hours. After incubation, plates were allowed to come to RT for one hour prior to delivery of 3uL of 3X luciferase detection reagent. After a 15 minute incubation to allow for cell lysis, luciferase activity was measured using a ViewLux CCD imager (PerkinElmer), with an average exposure time of 2-12 seconds. Keywords: NIH Roadmap, MLPCN, MLSMR, qHTS, miR-21, microRNA, firefly luciferase, FLuc.

SMILES	Potency
Cc1ccc(NC(=O)c2ccc(-c3ccccc3)s2)cc1	5.65 µM (active)
Cc1ccc(C(=O)Nc2ccc3c(c2)ncn3C)cc1	7.11 µM (active)
CCC(C)C(=O)N1CCCC(c2nc(-c3cccs3)no2)C1 (stereo not drawn)	12.6 µM (active)
COCCNC(=O)c1ccc2c(c1)ncn2-c1ccc(F)c(F)c1	22.5 µM (active)
CC(=O)c1ccc(Oc2ncnc3c2oc2ccccc23)cc1	4 µM (active)
COC(=O)c1ccccc1NC(=O)Nc1cc(C(C)(C)C)on1	5.65 µM (active)
CCC(C)NC(=O)CCCn1c(=O)c2cccn2c2ccccc21 (stereo not drawn)	inactive
COc1ccccc1N1CCN(C(=O)c2nc(-c3ccc(C)cc3)n3c2CCCCC3)CC1	inactive
CCCCN1CCc2c([nH]c3ccccc23)C1=O	12.6 µM (active)
C/C(=N/NC(=O)c1ccccc1)c1ccc(NC(=O)C(F)(F)F)cc1	inactive
Cc1ccc(-c2cc(C(=O)NCC3CCCO3)no2)cc1 (stereo not drawn)	4.49 µM (active)
CC(=O)N1CCc2cc(CNC(=O)Cc3ccc(F)cc3)ccc21	11.3 µM (active)
CCC(=O)Nc1sc(C(=O)Nc2ccccc2)c(C)c1C(=O)OC	2.25 µM (active)
Cc1ccccc1NC(=O)c1cc2c([nH]c1=O)CC(C)(C)CC2=O	0.711 µM (active)
CCCOc1ccc(OC(=O)c2ccc(-c3ccc(CCC)cn3)cc2)cc1	1.26 µM (active)
Cc1cc(C)c2c(N)c(C(=O)Nc3ccccc3C(F)(F)F)sc2n1	20 µM (active)
CCC(CC)C(=O)Nc1nnc(S(=O)(=O)N2CCCCCC2)s1	inactive
CN(c1ccccc1)S(=O)(=O)c1nnc(NC(=O)c2ccco2)s1	inactive
O=C(NC1CCCCCC1)C1CCN(C(=O)N2CCOc3ccc(Cl)cc32)CC1	inactive
O=C(Nc1sc2c(c1C(=O)NCc1ccco1)CCCC2)c1cc(=O)c2ccccc2o1	5.65 µM (active)
COc1ccc(N2C(=O)c3ccccc3NC2c2ccc(OC)c(Cn3nnc4ccccc43)c2)cc1 (stereo not drawn)	12.6 µM (active)
CCOC(=O)C1CCN(C(=O)c2ccc(-n3ccc4ccccc43)s2)CC1	11.3 µM (active)
CC(C)c1cc(C(=O)Nc2cccnc2)no1	3.18 µM (active)
COc1ccc(Nc2nc(C)c3ccccc3n2)cc1	6.34 µM (active)
Cc1cccc(NC(=O)Nc2ccc(Br)cc2)n1	2.52 µM (active)
CCc1cc(C(=O)Nc2ccccc2)cs1	3.18 µM (active)
CC(=O)O[C@H]1C[C@@]2(C)[C@@H](C[C@@H](O)[C@H]3[C@@]4(C)CC[C@@H](O)[C@@H](C)C4CC[C@@]32C)/C1=C(\CCC=C(C)C)C(=O)O (stereo partly drawn)	inactive
CCOC(=O)c1cccc(NC(=O)c2cc(CN3CCCC3)on2)c1	1 µM (active)
